Results as given in PubChem BioAssay (NCATS).
Records with an inconclusive call do not appear. Active and inactive are the calls of the source. Calls come from the whole dose curve; as a rule, active = well fitted curve in the direction sought with a large enough effect; inconclusive = small, poorly fitted or top-dose-only effect, or another doubt; inactive = no such curve, though single readings can be large; an effect the other way counts as inactive or inconclusive.

Key:
[1] = qHTS Assay for Identifying Gametocytocidal Compounds (AID 743244); note: potency is the fitted concentration of half-maximal effect;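 for max response: % is set by controls: 0 for no effect and ±100 for the full control effect; actives lower the fluorescent signal which means gametocytes are killed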; conditions: P. falciparum 3D7 stage III-V gametocytes, alamarBlue, 72 h; max response: hits give low values
In short: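 Stage III–V gametocytes of P. falciparum 3D7 were seeded at 20,000 cells/well onto pre-dispensed compounds. After 72 h, 37 °C, 5% CO2, alamarBlue was added for another 24 h.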

[2] = qHTS assay for measurement of the activity of small molecule inhibitors on Zika virus induced Caspase-3 activity in human iPSC derived neural progenitor cells (hNPCs) (AID 1224857); conditions: hNPCs ZIKV-induced caspase-3/7, Caspase-Glo luminescence, 6 h; series mostly up to 45.7 µM; note: % of control where 0% means no effect; nearly all actives have a fitted effect of over 65% in size
In short: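 Values are percent inhibition of virus-induced caspase-3/7 signal, scaled between uninfected cells and ZIKV-infected cells. Infection used 2 FFU/cell for 6 h after 1 h compound exposure.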

Row | Compound | max response [1] | Potency [2] | Potency [1] | activity change, negative = inhibition [2]
1 | CCN1CCCC(OC(=O)C(c2ccccc2)c2ccccc2)C1 (stereo not drawn) | -3.97% (inactive) | inactive | – | –
2 | CCCCCCCCCCCCCC[N+](C)(C)Cc1ccccc1 | – | inactive | 8.91 µM (active) | –
3 | O=C1C(O)=C(O)C(=O)C(O)=C1O | -3.08% (inactive) | inactive | – | –
4 | O=C(Nc1cccc(C2=NCCN2)c1)Nc1cccc(C2=NCCN2)c1 | -7.84% (inactive) | inactive | – | –
5 | CC(=O)Nc1ccc(CC(=O)O)cc1 | 7.88% (inactive) | inactive | – | –
6 | CC[C@H](c1ccc(O)cc1)[C@@H](CC)c1ccc(O)cc1 | 11.9% (inactive) | inactive | – | –
7 | CCOC(=O)[C@H](CCc1ccccc1)N[C@@H](C)C(=O)N1[C@H](C(=O)O)C[C@@H]2CCC[C@@H]21 | -0.0266% (inactive) | inactive | – | –
8 | CC(=O)NC(=O)c1ccccc1O | -9.03% (inactive) | inactive | – | –
9 | Cc1ccccc1OCC(O)CO (stereo not drawn) | -6.04% (inactive) | inactive | – | –
10 | FC(F)(F)C(F)(F)C(F)(F)C(F)(F)C(F)(F)C(F)(F)C(F)(F)C(F)(F)Br | 5.68% (inactive) | inactive | – | –
11 | CCc1oc2ccccc2c1C(=O)c1cc(Br)c(O)c(Br)c1 | -6.8% (inactive) | inactive | – | –
12 | N=C(N)N1CCc2ccccc2C1 | 4.79% (inactive) | – | – | -12.7% [at 4.53 µM] (inactive)
13 | CC(=O)OCC(=O)[C@H]1CC[C@H]2[C@@H]3CCC4=CC(=O)CC[C@]4(C)[C@H]3CC[C@]12C | -7.41% (inactive) | inactive | – | –
14 | CO[C@]12C[C@@H](COC(=O)c3cncc(Br)c3)CN(C)[C@@H]1Cc1cn(C)c3cccc2c13 | 10.7% (inactive) | inactive | – | –
